Reference: the antibiotic and cytotoxicity screens of Wong et al. (2023)
Hit rate of the full screen: of about 39,000 compounds, about 1,500 (3.8%) were called active. This is one part of a sample in which actives are shown more often than they occur.

Each compound was assayed on HSkMC (human skeletal muscle cells) (assay: cytotoxicity call (relative viability < 0.9)). Details: 10 µM.

SMILES	cytotoxicity call
Oc1c(Cl)cc(Cl)cc1Sc1cc(Cl)cc(Cl)c1O	active
COc1ccc(CC(N)C(=O)NC2C(CO)OC(n3cnc4c(N(C)C)ncnc43)C2O)cc1.Cl.Cl (stereo not drawn)	active
C[C@H]1CN([C@@H](C)CO)C(=O)c2cccc(NC(=O)Nc3ccc(C(F)(F)F)cc3)c2O[C@H]1CN(C)Cc1ccc2c(c1)OCO2	inactive
Cc1onc(-c2ccccc2)c1C(=O)NC1C(=O)N2C1SC(C)(C)C2C(=O)[O-].[Na+] (stereo not drawn)	inactive
Cc1ccc(S(=O)(=O)Nc2ccc3c(c2)C(=O)N([C@@H](C)CO)C[C@H](C)[C@H](CN(C)Cc2ccc(Cl)c(Cl)c2)O3)cc1	inactive
C[C@H](CO)N1C[C@H](C)[C@H](CN(C)Cc2ccc(Oc3ccccc3)cc2)Oc2ccc(NC(=O)Nc3ccc(C(F)(F)F)cc3)cc2CC1=O	active
C[C@H]1CN([C@@H](C)CO)C(=O)CCCn2nncc2CO[C@H]1CN(C)C(=O)CCCN(C)C	inactive
COc1ccc(NC(=O)N(C)C[C@H]2OCCCC[C@H](C)Oc3ccc(NS(=O)(=O)c4ccc(C)cc4)cc3C(=O)N([C@@H](C)CO)C[C@H]2C)cc1	inactive
COc1ccc(NC(=O)N(C)C[C@H]2Oc3c(NC(=O)C4CCOCC4)cccc3C(=O)N([C@H](C)CO)C[C@H]2C)cc1	inactive
C=CCN1C(=O)[C@]2(O[C@H](CCn3cc([C@H](O)c4ccccc4)nn3)[C@@H]([Si](C)(C)c3ccc(OC)cc3)[C@@H]2C)c2cc(N3C(=O)c4cccc5cccc3c45)ccc21	inactive
COc1ccc(NC(=O)Nc2cccc3c2O[C@H](CN(C)Cc2ccc(-c4ccccc4)cc2)[C@@H](C)CN([C@H](C)CO)C3=O)cc1	inactive
C[C@@H]1CN([C@H](C)CO)C(=O)c2cc(NC(=O)CCCCCC(=O)Nc3ccccc3N)ccc2O[C@H]1CN(C)C(=O)Nc1ccc(F)cc1	inactive
C[C@H](CO)N1C[C@H](C)[C@H](CN(C)C(=O)Nc2ccc(F)cc2)OCCCC[C@H](C)Oc2ccc(NC(=O)Cc3ccccc3)cc2C1=O	inactive
COc1ccc(NC(=O)N(C)C[C@H]2OCCCC[C@H](C)Oc3ccc(NC(=O)C4CCCCC4)cc3C(=O)N([C@@H](C)CO)C[C@H]2C)cc1	inactive
CNC(=O)C[C@@H]1CC[C@H]2[C@@H](COC[C@@H](O)CN2C(=O)c2ccc3c(c2)OCO3)O1	inactive
COc1ccccc1CNC(=O)C[C@@H]1C[C@@H]2c3cc(NS(=O)(=O)c4ccc(F)cc4)ccc3O[C@@H]2[C@@H](CO)O1	inactive
Cl.N=C(NN=Cc1ccc(Cl)cc1)NN=Cc1ccc(Cl)cc1	active
C[C@@H]1CN([C@H](C)CO)C(=O)Cc2cc(NC(=O)Nc3ccc(C(F)(F)F)cc3)ccc2O[C@@H]1CN(C)Cc1ccncc1	inactive
C[C@@H]1CCCCO[C@H](CN(C)Cc2ccc(C(F)(F)F)cc2)[C@H](C)CN([C@H](C)CO)C(=O)c2cc(NS(=O)(=O)c3ccc(Cl)cc3)ccc2O1	inactive
C[C@@H]1CCCCO[C@@H](CN(C)Cc2ccc3c(c2)OCO3)[C@@H](C)CN([C@H](C)CO)C(=O)c2cc(NC(=O)Nc3cccc4ccccc34)ccc2O1	inactive

SMILES	cytotoxicity call
C[C@@H]1CN([C@H](C)CO)C(=O)c2cccc(NC(=O)Nc3ccccc3)c2O[C@@H]1CN(C)C(=O)Nc1cccc2ccccc12	inactive
C[C@@H]1CCCCO[C@@H](CN(C)C(=O)c2ccccc2)[C@H](C)CN([C@H](C)CO)C(=O)c2cc(NC(=O)Nc3ccc(C(F)(F)F)cc3)ccc2O1	inactive
C=CC[C@H](CC(=O)N(CCO)Cc1ccccc1)C(=O)N[C@H](COC(=O)[C@H](CC=C)NC(=O)OCC1c2ccccc2-c2ccccc21)C(C)(C)C	inactive
C[C@H]1CN([C@@H](C)CO)C(=O)Cc2cc(NC(=O)Nc3cccc4ccccc34)ccc2O[C@H]1CN(C)CC1CCCCC1	active
CN1C(=O)c2cc(NS(=O)(=O)c3cccc(F)c3)ccc2OC[C@H]2O[C@H](CC(=O)NCCN3CCCCC3)CC[C@@H]21	inactive
CCCCOCCOc1ccc(-c2ccc3c(c2)/C=C(/C(=O)Nc2ccc([S@@](=O)Cc4cncn4CCC)cc2)CCCN3CC(C)C)cc1	active
C[C@@H]1CN([C@H](C)CO)C(=O)CCCn2cc(nn2)CO[C@H]1CN(C)C(=O)Nc1ccnc(N2CCOCC2)c1	inactive
C[C@H]1CN([C@@H](C)CO)C(=O)c2cccc(NS(=O)(=O)c3cn(C)cn3)c2O[C@@H]1CN(C)C(=O)NC1CCCCC1	inactive
C[C@H](CO)N1C[C@H](C)[C@@H](CN(C)Cc2ccc(C(F)(F)F)cc2)Oc2ccc(NC(=O)C3CCCCC3)cc2CC1=O	inactive
C[C@@H]1CCCCO[C@H](CN(C)Cc2ccc(C(=O)O)cc2)[C@H](C)CN([C@@H](C)CO)C(=O)c2cc(NC(=O)c3ccccc3)ccc2O1	inactive
C[C@@H]1CN([C@H](C)CO)C(=O)c2cc(NC(=O)Nc3ccc(F)cc3)ccc2O[C@@H]1CN(C)Cc1ccc(Oc2ccccc2)cc1	active
CSc1nc(=O)c(C)n[nH]1	inactive
Cc1ncc([N+](=O)[O-])n1C[C@@H](O)CCl	inactive
COc1ccc(S(=O)(=O)Nc2ccc3c(c2)C(=O)N([C@H](C)CO)C[C@@H](C)[C@@H](CN(C)Cc2ccc(Cl)c(Cl)c2)OCCCC[C@H](C)O3)cc1	active
C[C@@H]1CN([C@@H](C)CO)C(=O)c2cccc(NC(=O)c3ccc(-c4nccs4)cc3)c2O[C@@H]1CN(C)C(=O)Nc1ccc(C(F)(F)F)cc1	inactive
C[C@H]1CN([C@@H](C)CO)C(=O)c2cccc(NC(=O)Nc3ccc4c(c3)OCO4)c2O[C@@H]1CN(C)Cc1ccc(C(F)(F)F)cc1	inactive
C[C@H](CO)N1C[C@H](C)[C@@H](CN(C)C(=O)Nc2ccc(F)cc2)Oc2ccc(NC(=O)Nc3ccc(C(F)(F)F)cc3)cc2C1=O	inactive
C[C@H](CO)N1C[C@H](C)[C@H](CN(C)C)Oc2ccc(NC(=O)Cc3cn(C)c4ccccc34)cc2CC1=O	inactive
O=C(C[C@@H]1C[C@@H]2c3cc(NS(=O)(=O)c4ccc(F)cc4)ccc3O[C@@H]2[C@@H](CO)O1)N1CCOCC1	inactive
C[C@@H]1CN([C@@H](C)CO)C(=O)c2cccc(NC(=O)C3CCCCC3)c2O[C@H]1CN(C)Cc1ccc(C(F)(F)F)cc1	inactive

SMILES	cytotoxicity call
C[C@@H]1CCCCO[C@@H](CN(C)C(=O)c2ccccc2)[C@@H](C)CN([C@H](C)CO)C(=O)c2cc(NS(=O)(=O)c3ccc(Cl)cc3)ccc2O1	inactive
O=C1NC[C@@H](c2ccccc2)OC(=O)[C@H](Cc2ccc(F)cc2)CCC=CC[C@@H]1CC(=O)N(CCO)Cc1ccccc1	inactive
C[C@@H]1CCCCO[C@H](CN(C)C(=O)C2CCCCC2)[C@H](C)CN([C@H](C)CO)C(=O)c2cc(NS(=O)(=O)c3ccc(Cl)cc3)ccc2O1	inactive
COc1ccc(NC(=O)Nc2ccc3c(c2)CC(=O)N([C@@H](C)CO)C[C@@H](C)[C@H](CN(C)Cc2ccc(C(F)(F)F)cc2)O3)cc1	inactive
C[C@@H]1CN([C@H](C)CO)C(=O)Cc2cc(NC(=O)Nc3cccc4ccccc34)ccc2O[C@H]1CN(C)Cc1ccc(-c2ccccc2)cc1	inactive
C[C@@H]1CN([C@H](C)CO)S(=O)(=O)c2ccc(C#CC3CCCC3)cc2O[C@H]1CN(C)C(=O)Cc1ccncc1	inactive
C[C@H](CO)N1C[C@H](C)[C@H](CN(C)S(=O)(=O)c2ccccc2F)Oc2cc(C#Cc3ccccc3)ccc2S1(=O)=O	inactive
C[C@H](CO)N1C[C@H](C)[C@H](CN(C)S(=O)(=O)c2ccc(Cl)cc2)Oc2c(NC(=O)Nc3ccc(C(F)(F)F)cc3)cccc2C1=O	inactive
Nc1ncn([C@@H]2O[C@H](CO)[C@@H](O)[C@H]2O)c(=O)n1	active
C[C@@H]1CN([C@H](C)CO)C(=O)Cc2cc(NS(=O)(=O)c3cccs3)ccc2O[C@@H]1CN(C)Cc1ccc(Cl)c(Cl)c1	active
COC(=O)c1c2oc(c1C(=O)OC)C(=O)N(C)Cc1cn(nn1)C[C@H](Cc1ccccc1)NC(=O)N[C@H](CO)CC2	inactive
Cc1ccc2c(=O)c3ccccc3n(CCCN)c2c1C	inactive
C[C@@H]1CN([C@@H](C)CO[Si](C)(C)C(C)(C)C)C(=O)c2cc(NC(=O)Nc3ccccc3)ccc2O[C@@H](C)CCCCO[C@H]1CN(C)S(=O)(=O)c1ccc(F)cc1	inactive
Cc1noc(C)c1NC(=O)Nc1ccc2c(c1)CC(=O)N([C@@H](C)CO)C[C@H](C)[C@H](CN(C)C(=O)Nc1ccc(C(F)(F)F)cc1)O2	inactive
O=C(O)c1ccnc2nc[nH]c12	inactive
C[C@H]1CCCCO[C@@H](CN(C)Cc2ccccc2)[C@@H](C)CN([C@@H](C)CO)C(=O)c2cc(NC(=O)Nc3ccc(C(F)(F)F)cc3)ccc2O1	active
C[C@@H]1CN([C@@H](C)CO)C(=O)Cc2cc(NC(=O)Nc3ccc(F)cc3)ccc2O[C@@H]1CN(C)C(=O)Nc1cccc2ccccc12	inactive
Cc1ccc(S(=O)(=O)Nc2ccc3c(c2)C(=O)N([C@@H](C)CO)C[C@H](C)[C@H](CN(C)Cc2ccc(C(F)(F)F)cc2)O3)cc1	inactive
CC(C)NC(=O)Nc1ccc2c(c1)C(=O)N([C@@H](C)CO)C[C@@H](C)[C@H](CN(C)CC1CCCCC1)OCCCC[C@@H](C)O2	inactive
Cc1noc(C)c1NC(=O)Nc1ccc2c(c1)C(=O)N([C@H](C)CO)C[C@H](C)[C@H](CN(C)Cc1ccc(C(F)(F)F)cc1)OCCCC[C@H](C)O2	inactive
